# According to PubChem BioAssay (Tox21):
# Values without a mark were called inactive. Records with an inconclusive call do not appear. A call without a number means that no potency is given here. Active and inactive are the calls of the source. The call rests on the fitted dose curve; in most records, active means well fitted curve in the direction sought with a large enough effect in the repeat runs; inconclusive means weak or mixed curves; inactive means no such curve, though single readings can be large; an effect the other way counts as inactive or inconclusive.
# Assays:
# [1] = Human pregnane X receptor (PXR) small molecule agonists, qHTS cell viability counter screen (AID 1346977); further: nearly all actives have a fitted effect of over 50% in size; further: potency means the concentration at half of the fitted maximal effect
# In short: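 Viability counter screen: CellTiter-Fluor signal in PXR-Luc HepG2 cells, 24hr compound exposure, 37C, 5% CO2.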
# [2] = Caspase-3/7 induction in HepG2 cells by small molecules, qHTS assay (AID 1346978); further: nearly all actives have a fitted effect of over 15% in size
# In short: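 Wild-type HepG2 cells (2,000/well) were settled 5 h at 37 C, 5% CO2, then exposed to compounds in DMSO for 17 h. Caspase-3/7 activity was read by luminescence 30 min after adding Caspase-Glo 3/7 reagent at room temperature.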
# [3] = Caspase-3/7 induction in CHO-K1 cells by small molecules, qHTS cell viability counter screen (AID 1346979); further: nearly all actives have a fitted effect of over 35% in size; further: potency means the concentration at half of the fitted maximal effect
# In short: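 Viability readout by fluorescence (CellTiter-Fluor) on wild-type CHO-K1 cells exposed for 16hr at 37C and 5% CO2 to compounds delivered in DMSO; reagent incubated 1hr before reading.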
# [4] = Caspase-3/7 induction in CHO-K1 cells by small molecules, qHTS assay (AID 1346980); further: nearly all actives have a fitted effect of over 15% in size
# In short: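 Wild-type cells were seeded at 1,500 per well and settled 5 hr at 37 C, 5% CO2, then exposed to DMSO-dissolved compounds for 17 hr. Caspase-Glo 3/7 reagent was added, and luminescence was read after 30min at room temperature.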
# [5] = Caspase-3/7 induction in HepG2 cells by small molecules, qHTS cell viability counter screen (AID 1346981); further: nearly all actives have a fitted effect of over 30% in size; further: potency means the concentration at half of the fitted maximal effect
# In short: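 Fluorescence read-out of live-cell protease activity (CellTiter-Fluor) after 1 hr with reagent. This was measured in the same wells as the caspase-3/7 luminescence, on HepG2 cells exposed to DMSO-dissolved compounds for 16 hr at 37 C.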
# [6] = biological target: Nuclear receptor subfamily 1 group I member 2 (Homo sapiens) (UniProt O75469); test: Human pregnane X receptor (PXR) small molecule agonists, qHTS assay (AID 1346982); further: nearly all actives have a fitted effect of over 35% in size; further: potency means the concentration at half of the fitted maximal effect
# In short: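 HepG2 PXR-Luc reporter line, 5% charcoal-stripped FBS; 5 hr pre-incubation, compound (DMSO) 24 hr at 37 C/5% CO2; ONE-Glo 30 min RT; luminescence read-out.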
# [7] = biological target: Cytochrome P450 2D6 (Homo sapiens) (UniProt P10635); test: Cytochrome P450 Family 2 Subfamily D Member 6 (CYP2D6) small molecule antagonists: luciferase reporter qHTS assay (AID 1671196); further: nearly all actives have a fitted effect of over 50% in size; further: potency means the concentration at half of the fitted maximal effect
# In short: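 Luminogenic proluciferin substrate, CYP2D6 enzyme; 10 min RT preincubation with compound, NADPH regeneration system added, 1 h RT. Stop/detection reagent, 20 min RT, luminescence read (RLU). Signal proportional to CYP activity.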
# Nuclear receptor subfamily 1 group I member 2 (Homo sapiens), sequence (O75469 whole entry, looked up): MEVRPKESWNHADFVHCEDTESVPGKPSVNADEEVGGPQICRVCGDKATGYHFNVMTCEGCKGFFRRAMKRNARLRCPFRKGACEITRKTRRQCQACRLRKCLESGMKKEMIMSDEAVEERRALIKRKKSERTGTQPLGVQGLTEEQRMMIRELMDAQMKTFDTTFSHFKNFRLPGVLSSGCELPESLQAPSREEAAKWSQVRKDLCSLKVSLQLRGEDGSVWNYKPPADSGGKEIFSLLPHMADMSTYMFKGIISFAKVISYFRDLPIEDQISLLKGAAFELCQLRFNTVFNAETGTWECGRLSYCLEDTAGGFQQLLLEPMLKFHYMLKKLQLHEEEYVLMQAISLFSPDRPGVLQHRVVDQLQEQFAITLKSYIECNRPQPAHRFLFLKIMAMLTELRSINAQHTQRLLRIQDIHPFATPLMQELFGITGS
# Cytochrome P450 2D6 (Homo sapiens), sequence (P10635 whole entry, looked up): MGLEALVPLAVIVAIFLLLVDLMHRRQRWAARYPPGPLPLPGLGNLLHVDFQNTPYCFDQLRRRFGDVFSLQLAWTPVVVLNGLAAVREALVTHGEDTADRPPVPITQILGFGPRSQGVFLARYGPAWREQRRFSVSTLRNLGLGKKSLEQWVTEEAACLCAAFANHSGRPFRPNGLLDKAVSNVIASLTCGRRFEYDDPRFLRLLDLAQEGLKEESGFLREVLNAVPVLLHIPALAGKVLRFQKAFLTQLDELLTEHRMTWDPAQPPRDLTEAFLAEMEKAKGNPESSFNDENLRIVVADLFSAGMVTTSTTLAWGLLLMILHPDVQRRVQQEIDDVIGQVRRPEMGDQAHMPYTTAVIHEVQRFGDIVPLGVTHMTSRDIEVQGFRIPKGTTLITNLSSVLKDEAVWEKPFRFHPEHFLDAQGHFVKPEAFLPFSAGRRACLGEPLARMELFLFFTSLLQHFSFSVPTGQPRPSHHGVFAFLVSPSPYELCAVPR
SMILES,Potency [1],Potency [2],Potency [3],Potency [4],Potency [5],Potency [6],Potency [7]
CCOC(=O)C(O)c1ccccc1 (centres undefined),inactive,inactive,inactive,inactive,inactive,inactive,inactive
CN1Cc2cc(C(=O)N3CCC(C4CCNCC4)CC3)ccc2NC(CC(=O)O)C1=O (centres undefined),inactive,inactive,inactive,inactive,inactive,inactive,inactive
CCCCCCc1ccc(-c2ccc(C#N)cc2)cc1,inactive,inactive,inactive,inactive,inactive,inactive,39.2 µM (active)
CCCCCCCCO[C@@H]1O[C@H](CO)[C@@H](O)[C@H](O)[C@H]1O,inactive,inactive,inactive,inactive,inactive,inactive,inactive
Nc1cccc(S(=O)(=O)c2cccc(N)c2)c1,inactive,inactive,inactive,inactive,inactive,inactive,inactive
CCO[C@H](Cc1ccc(OCCc2ccc(OS(C)(=O)=O)cc2)cc1)C(=O)O,inactive,inactive,inactive,inactive,inactive,inactive,inactive
CCN(CC)c1ccc2c(-c3ccccc3C(=O)O)c3ccc(=[N+](CC)CC)cc-3oc2c1,4.86 µM (active),inactive,2.17 µM (active),inactive,5.45 µM (active),24.3 µM (active),35.6 µM (active)
COC(=O)c1ccc(I)cc1S(=O)(=O)NC(=O)Nc1nc(C)nc(OC)n1,inactive,inactive,inactive,inactive,inactive,inactive,inactive
CCOC(=O)C(F)(F)F,inactive,inactive,inactive,inactive,inactive,inactive,35.6 µM (active)
CCN(CC)CCNC(=O)c1cc(Br)c(N)cc1OC,inactive,inactive,inactive,inactive,inactive,inactive,4.9 µM (active)
O=C(O)c1nc(Cl)c(Cl)c(Cl)c1Cl,inactive,inactive,inactive,inactive,inactive,inactive,28.3 µM (active)
CCOC(=O)Cc1cccc2ccccc12,inactive,inactive,inactive,inactive,inactive,inactive,inactive
O=C1OC(=O)C2C3C=CC(C3)C12 (centres undefined),inactive,inactive,inactive,inactive,inactive,inactive,inactive
C[Si](C)(CCCN)O[Si](C)(C)CCCN,inactive,inactive,inactive,inactive,inactive,inactive,22.4 µM (active)
O=S(=O)(Oc1ccc(Cl)cc1)c1ccccc1,inactive,inactive,inactive,inactive,inactive,54.5 µM (active),31.7 µM (active)
COc1cc(Cl)c(OC)cc1N,inactive,inactive,inactive,inactive,inactive,48.6 µM (active),63.3 µM (active)
Cc1c(N)cccc1[N+](=O)[O-],inactive,inactive,inactive,inactive,inactive,inactive,inactive
O=[N+]([O-])c1ccc(NCCO)c(OCCO)c1,48.6 µM (active),inactive,48.6 µM (active),inactive,27.3 µM (active),inactive,inactive
Cc1ccc(C(C)OC(=O)C2(C)CCC(C(=O)O)C2(C)C)cc1 (centres undefined),inactive,inactive,inactive,inactive,inactive,inactive,inactive
CCOc1ccc(N=Nc2ccc(/C=C/c3ccc(N=Nc4ccc(OCC)cc4)cc3S(=O)(=O)O)c(S(=O)(=O)O)c2)cc1,47.8 µM (active),inactive,38 µM (active),inactive,42.6 µM (active),inactive,inactive
O=C(CS)Nc1ccccc1,inactive,inactive,inactive,inactive,inactive,inactive,inactive
COc1ccc2cccc(CCNC(C)=O)c2c1,inactive,inactive,inactive,inactive,inactive,inactive,inactive
CCCCCCCC/C=C\CCCCCCCC(=O)OCC,inactive,inactive,inactive,inactive,inactive,inactive,inactive
NCCCN1CCOCC1,inactive,inactive,inactive,inactive,inactive,inactive,35.5 µM (active)
CCCCOC(=O)CCCCCCCC(=O)OCCCC,inactive,inactive,inactive,inactive,inactive,inactive,inactive
COS(=O)(=O)C(F)(F)F,inactive,inactive,inactive,inactive,inactive,inactive,inactive
C=C1[C@H]2CC[C@@H]3[C@H]2C(C)(C)CCC[C@]13C,inactive,inactive,inactive,inactive,inactive,inactive,inactive
